Reference: the supplement of paper PMC10849652
Of roughly 8,800 targets only a part is listed; those with a hit were picked by preference. About 0.5% of all pairs of compound and target were hits.

How the values were obtained:
Assay in all cases: log2 fold change, soluble protein after heating vs DMSO (PISA); higher = thermal stabilisation; K562 lysate, 10 uM; active = over 0.2 and 3.5 SD of the protein, either way, in both replicates (recomputed)
[1] = compound: C1=CC=C(C=C1)[C@H](COC2=CC3=C(C=C2)NC(=O)N3)NC(=O)C4=CC=CN(C4=O)CC5=CC(=C(C=C5)F)F
Method in brief: (§1)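 Soluble protein was defined as the supernatant remaining after 21,000xg for 90 min, following pooling of heated aliquots and adjustment to 0.5% NP-40 at 4°C. Before that, crude K562 extract at 1 mg/mL protein in PBS pH 7.4 with 1 mM MgCl2 was treated with 10 μM compound for 30 min and heated for 3 min across 48°C-58°C. Quantification used TMTpro 16plex LC-MS/MS with channel sums equalised, and values are log-two fold changes in thermal stability relative to solvent controls from duplicates.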

[2] = compound: CC1=C(SC2=C1C(=N[C@H](C3=NN=C(N32)C)CC(=O)N)C4=CC=C(C=C4)Cl)C
Method in brief: as §1

[3] = compound: Cc1sc2c(c1C)C(c1ccc(Cl)cc1)=N[C@@H](CC(=O)OC(C)(C)C)c1nnc(C)n1-2
Method in brief: as §1

[4] = compound: c1ccc([C@@H]2C[C@H]2NC2CCNCC2)cc1
Method in brief: as §1

[5] = compound: CC1=C2C(=CC=C1)N=C(N(C2=O)C3=CC=CC=C3C)CN4C=NC5=C(N=CN=C54)N
Method in brief: as §1

Measured: log2 fold change

PRADC1 (UniProt Q9BSG0)
Sequence of UniProt Q9BSG0 (Q9BSG0 whole entry, looked up): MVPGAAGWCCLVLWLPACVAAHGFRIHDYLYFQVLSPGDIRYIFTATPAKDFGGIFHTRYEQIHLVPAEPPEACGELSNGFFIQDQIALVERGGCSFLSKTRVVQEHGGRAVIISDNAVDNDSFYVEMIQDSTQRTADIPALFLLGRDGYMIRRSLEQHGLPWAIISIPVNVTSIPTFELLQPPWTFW
inactive: [1] 0.267 | [2] 0.021 | [3] -0.029 | [4] 0.018

PDIA4, A0A499FI48
inactive: [3] 0.083 | [4] 0.564

PDPK1 (UniProt O15530)
Sequence of UniProt O15530 (O15530 whole entry, looked up): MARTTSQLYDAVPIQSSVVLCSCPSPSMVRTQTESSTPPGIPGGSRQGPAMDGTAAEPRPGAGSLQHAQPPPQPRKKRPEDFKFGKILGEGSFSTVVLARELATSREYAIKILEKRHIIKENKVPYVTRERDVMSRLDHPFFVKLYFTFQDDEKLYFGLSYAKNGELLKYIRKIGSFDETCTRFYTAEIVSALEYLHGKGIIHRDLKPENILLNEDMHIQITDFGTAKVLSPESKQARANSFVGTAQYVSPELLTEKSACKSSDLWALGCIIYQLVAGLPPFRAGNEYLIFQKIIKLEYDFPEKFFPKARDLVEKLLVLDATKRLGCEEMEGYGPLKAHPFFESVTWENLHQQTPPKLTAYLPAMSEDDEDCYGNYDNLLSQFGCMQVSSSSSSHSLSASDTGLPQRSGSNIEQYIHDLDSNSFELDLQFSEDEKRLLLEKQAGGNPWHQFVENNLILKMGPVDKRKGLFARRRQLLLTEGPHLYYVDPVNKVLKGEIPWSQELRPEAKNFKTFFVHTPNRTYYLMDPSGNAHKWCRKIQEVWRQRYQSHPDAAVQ
inactive: [2] 0 | [5] -0.035 | [3] 0.022 | [4] -0.069
